Counter-ions that a name gives are not always drawn. Values without a mark were called inactive.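 Rule for the calls: active = normalised median growth AUC below 0.1 of DMSO control; inactive = AUC 0.1 or higher.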
System: P. vulgatus RND KO
Experiment: growth AUC normalised to DMSO control (median) (fraction of control); higher = less growth inhibition, active = hit call of the paper
Conditions: 20 µM
Procedure, shortened: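 In 96-well plates of mGAM seeded at OD578 0.01, strains that had been passaged twice overnight without oxygen were exposed to approved-drug library compounds at 20 μM with 1% DMSO. Hourly OD578 readings were taken for 24 h in an anaerobic incubator. The trapezoidal-rule area under the curve, with curves truncated at entry into stationary phase, was expressed relative to same-plate vehicle wells as the median of three biological replicates.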
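Note: active when median AUC fell below 0.1.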

| SMILES | growth AUC normalised to DMSO control |
| --- | --- |
| CCCCCOC(=O)Nc1nc(=O)n([C@@H]2O[C@H](C)[C@@H](O)[C@H]2O)cc1F [Capecitabine] | 0.987 |
| CC(C)(C)C(O)/C=C/c1ccc2c(c1)OCO2 (configuration not stated) [Stiripentol] | 1.01 |
| COc1cc(N)cn[n+]1-c1ccccc1 [Amezinium metilsulfate] | 1.01 |
| Nc1ccc2cc3ccc(N)cc3nc2c1 [Proflavine hemisulfate] | 0.996 |
| Nc1cc(C(Cl)=C(Cl)Cl)c(S(N)(=O)=O)cc1S(N)(=O)=O [Clorsulon] | 1.02 |
| O=C(NC1CCN(CCCCC2(C(=O)NCC(F)(F)F)c3ccccc3-c3ccccc32)CC1)c1ccccc1-c1ccc(C(F)(F)F)cc1 [Lomitapide] | 1.01 |
| CCOC(=O)c1ccc(C#Cc2ccc3c(c2)C(C)(C)CCS3)nc1 [Tazarotene] | 0.993 |
| C/C(=C(\CCOC(=O)c1ccccc1)SS/C(CCOC(=O)c1ccccc1)=C(/C)N(C=O)Cc1cnc(C)nc1N)N(C=O)Cc1cnc(C)nc1N [Bisbentiamine] | 1.02 |
| C[C@@H]1CCO[C@H]2Cn3cc(C(=O)NCc4ccc(F)cc4F)c(=O)c(O)c3C(=O)N12 [Dolutegravir] | 0.0521 (active) |
| O=S(=O)(c1cccc2cnccc12)N1CCCNCC1 [Fasudil Hydrochloride] | 1 |
| CCCCCCNC(=O)n1cc(F)c(=O)[nH]c1=O [Carmofur] | 0.0803 (active) |
| COc1cc(Nc2c(C#N)cnc3cc(OCCCN4CCN(C)CC4)c(OC)cc23)c(Cl)cc1Cl [Bosutinib] | 1 |
